The supplement of paper PMC3414501
Where a name gives a salt, the structure may show the parent alone.

The compounds below were run on S. cerevisiae NKY1551 his4x/his4B, sporulating (assay: HIS4 meiotic recombination assay sensitivity score (z-score vs DMSO controls); higher = stronger inhibition of sporulation/recombination, active = hit call of the paper).
Method: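 NIH Clinical Collection compounds were added 1:100 from stock (about 100 µM final) to S. cerevisiae. Growth: average doubling time (AvgG) over 24 h of BY4741 (wild-type) or AD1-9 (drug-efflux-pump deficient) in rich media. HIS4: the his4x/his4B heteroallelic recombination reporter strain (SK1) was sporulated 5 h with compound at 30°C, then colony density was read on -his plates after 48 h. Sensitivity score = (compound − mean of 8 DMSO controls)/SD of DMSO controls. Hit cutoffs are >2 for growth and >5 for sporulation.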
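Also: active if sensitivity score above 5.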

HIS4 meiotic recombination assay sensitivity score, active:
CN(C)CCCC1(c2ccc(F)cc2)OCc2cc(C#N)ccc21 (stereo not given) [Citalopram hydrobromide] (stock concentration (mM, diluted 1:100): 7.9) 7.31
CN1CCN(C2=Nc3ccccc3Oc3ccc(Cl)cc32)CC1 [Loxapine succinate] (stock concentration (mM, diluted 1:100): 11) 7.41
Nc1nc2ccc(OC(F)(F)F)cc2s1 [Riluzole] (stock concentration (mM, diluted 1:100): 9.9) 6.83
CN1CCC(=C2c3ccccc3C=Cc3ccccc32)CC1 [Cyproheptadine hydrochloride] (stock concentration (mM, diluted 1:100): 10) 6.95
CN(C)CC[C@@H](c1ccc(Br)cc1)c1ccccn1 [Dexbrompheniramine maleate] (stock concentration (mM, diluted 1:100): 7.3) 7.19

HIS4 meiotic recombination assay sensitivity score, inactive:
CC(Oc1c(Cl)cccc1Cl)C1=NCCN1 (stereo not given) [Lofexidine hydrochloride] (stock concentration (mM, diluted 1:100): 10) 1.48
C[C@H]1O[C@H](O[C@H]2[C@H](O)[C@@H](O)[C@@H](O[C@H]3[C@H](O)[C@@H](O)C(O)O[C@@H]3CO)O[C@@H]2CO)[C@H](O)[C@@H](O)[C@@H]1N[C@H]1C=C(CO)[C@@H](O)[C@H](O)[C@H]1O (stereo not given in full) [Acarbose] (stock concentration (mM, diluted 1:100): 10) -0.56
CCCCCCNC(=O)n1cc(F)c(=O)[nH]c1=O [Carmofur] (stock concentration (mM, diluted 1:100): 10.3) -2.78
CCOC(=O)C1=C(C)NC(C)=C(C(=O)OCC)C1c1ccccc1/C=C/C(=O)OC(C)(C)C [Lacidipine] (stock concentration (mM, diluted 1:100): 10) 0.32
CN(CCO)CC(O)Cn1cnc2c1c(=O)n(C)c(=O)n2C (stereo not given) [Xanthinol nicotinate] (stock concentration (mM, diluted 1:100): 10) -0.61
COc1cc(CNC(=O)CCCC/C=C/C(C)C)ccc1O [Capsaicin] (stock concentration (mM, diluted 1:100): 10) 2.12
CCc1ccc(CCOc2ccc(CC3SC(=O)NC3=O)cc2)nc1 (stereo not given) [Pioglitazone hydrochloride] (stock concentration (mM, diluted 1:100): 9.1) 0.36
c1cnc(N2CCN(Cc3ccc4c(c3)OCO4)CC2)nc1 [Piribedil] (stock concentration (mM, diluted 1:100): 9.7) -0.82
CC1CNc2c(cccc2S(=O)(=O)N[C@@H](CCCNC(=N)N)C(=O)N2CC[C@@H](C)C[C@@H]2C(=O)O)C1 (stereo not given in full) [Argatroban] (stock concentration (mM, diluted 1:100): 10.1) 0.32
CCCN1CCCC[C@H]1C(=O)Nc1c(C)cccc1C [Ropivacaine hydrochloride] (stock concentration (mM, diluted 1:100): 7.7) 2.62
O=C(O[C@H]1[C@H](Oc2ccccc2COC(=O)C2(O)C=CCCC2=O)O[C@H](CO)[C@@H](O)[C@@H]1O)c1ccccc1 (stereo not given in full) [Tremulacin] (stock concentration (mM, diluted 1:100): 10) -1.23
CN1CCN(c2nc3cc(C(F)(F)F)ccc3n3cccc23)CC1 (stock concentration (mM, diluted 1:100): 10) -0.17
C#C[C@]1(O)CC[C@H]2[C@@H]3CCc4cc(OC)ccc4[C@H]3CC[C@@]21C [Mestranol] (stock concentration (mM, diluted 1:100): 10) -0.79
CCC(=O)NS(=O)(=O)c1ccc(-c2c(-c3ccccc3)noc2C)cc1 [Parecoxib] (stock concentration (mM, diluted 1:100): 9.8) 0.05
C#C[C@]1(O)CC[C@H]2[C@@H]3[C@H](C)CC4=C(CCC(=O)C4)[C@H]3CC[C@@]21C [Tibolone] (stock concentration (mM, diluted 1:100): 10) 1.06
COc1ccc(CN2CCN(C(c3ccc(F)cc3)c3ccc(F)cc3)CC2)c(OC)c1OC [Lomerizine dihydrochloride] (stock concentration (mM, diluted 1:100): 8.7) -0.52
O=C1c2c(O)cc(O)cc2OC(c2ccc(O)c(O)c2)C1O (stereo not given) [Taxifolin] (stock concentration (mM, diluted 1:100): 10.1) -0.52
CC(C)Oc1ccc2c(=O)c(-c3ccccc3)coc2c1 [Ipriflavone] (stock concentration (mM, diluted 1:100): 10) -1.16
NC[C@H]1CC[C@H](C(=O)Oc2ccc(CCC(=O)O)cc2)CC1 [Cetraxate hydrochloride] (stock concentration (mM, diluted 1:100): 9) -0.39
CCOc1cc(CC(=O)N[C@@H](CC(C)C)c2ccccc2N2CCCCC2)ccc1C(=O)O [Repaglinide] (stock concentration (mM, diluted 1:100): 10) 0.84
COc1cc(OC)c(C(=O)CCCN2CCCC2)c(OC)c1 [Buflomedil hydrochloride] (stock concentration (mM, diluted 1:100): 8.9) -1.08
O=c1[nH]cnc2c1ncn2[C@H]1CC[C@@H](CO)O1 [Didanosine] (stock concentration (mM, diluted 1:100): 10.1) 0.35
NC1CCN(c2nc3c(cc2F)c(=O)c(C(=O)O)cn3-c2ccc(F)cc2F)C1 (stereo not given) [Tosufloxacin tosylate] (stock concentration (mM, diluted 1:100): 7) -2.15
CN1CCN(CCCN2c3ccccc3Sc3ccc(Cl)cc32)CC1 [Prochlorperazine] (stock concentration (mM, diluted 1:100): 10.4) -2.14
CC(C)(C)NC(=O)[C@H]1CC[C@H]2[C@@H]3CC[C@H]4NC(=O)C=C[C@]4(C)[C@H]3CC[C@]12C [Finasteride] (stock concentration (mM, diluted 1:100): 10) 3.09
O=C(O)c1cc(/N=N/c2ccc(S(=O)(=O)Nc3ccccn3)cc2)ccc1O [Sulfasalazine] (stock concentration (mM, diluted 1:100): 10) -0.54
O=C(O)CCNC(=O)c1ccc(/N=N/c2ccc(O)c(C(=O)O)c2)cc1 [Balsalazide] (stock concentration (mM, diluted 1:100): 10) -1.14
O=C(NCCN1CCOCC1)c1ccc(Cl)cc1 [Moclobemide] (stock concentration (mM, diluted 1:100): 10) -1.83
C=C1/C(=C\C=C2/CCC[C@]3(C)[C@@H]([C@H](C)CCCC(C)(C)O)CC[C@@H]23)C[C@@H](O)C[C@@H]1O [Calcitriol] (stock concentration (mM, diluted 1:100): 10) 2.18
CN(Cc1cnc2nc(N)nc(N)c2n1)c1ccc(C(=O)N[C@@H](CCC(=O)O)C(=O)O)cc1 [Methotrexate] (stock concentration (mM, diluted 1:100): 14.6) 0.19
CC(=O)Nc1ccc(CC(=O)O)cc1 [Actarit] (stock concentration (mM, diluted 1:100): 10) 0.62
COc1ccnc(C[S+]([O-])c2nc3cc(OC(F)F)ccc3[nH]2)c1OC (stereo not given) [Pantoprazole sodium] (stock concentration (mM, diluted 1:100): 10) 0.54
CC(c1cc2ccccc2s1)N(O)C(N)=O (stereo not given) [Zileuton] (stock concentration (mM, diluted 1:100): 10) -2.31
Clc1ccc(CO/N=C(\Cn2ccnc2)c2ccc(Cl)cc2Cl)c(Cl)c1 [Oxiconazole nitrate] (stock concentration (mM, diluted 1:100): 10) -3.02
CCN(CC)C(=S)SSC(=S)N(CC)CC [Tetraethylthiuram disulfide] (stock concentration (mM, diluted 1:100): 10) -2.95
